Test results from PubChem BioAssay (EPA / NIEHS).
Inconclusive results are not listed. Active and inactive are the calls of the source. The calls were made as follows, unless noted: active = hit-call score of the fitted dose curve at least 0.9, where 1 is the maximum; inconclusive = response in the unintended direction; inactive = score below 0.9.

Tests used:
[1] = Tanguay_ZF_120hpf_PFIN_legacy: (Legacy) Oregon State University Tanguay Lab 120 Hour Post-fertilization zebrafish Assay for Pectoral Fin Malformation (AID 2283648);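 also: each larva judged yes or no for fin defect by brightfield with dead larvae skipped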
How it was run: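 Tropical 5D wild-type embryos, dechorionated with pronase at 4 hpf, were placed singly in wells at 6 hpf and statically exposed until 120 hpf at 28C, sealed and dark, with 0.64% (vol/vol) final DMSO; pectoral fin malformation scored present/absent.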

[2] = Tanguay_ZF_120hpf_PIG_legacy: (Legacy) Oregon State University Tanguay Lab 120 Hour Post-fertilization zebrafish Assay for Pigmentation Malformation (AID 2283650)
How it was run: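 Tropical 5D wild-type zebrafish embryos, dechorionated with pronase at 4 hpf, were exposed singly from 6 hpf to 120 hpf statically at 28C in sealed, dark plates with 0.64% DMSO; pigmentation scored present/absent by brightfield microscopy, fitted against DMSO.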

[3] = Tanguay_ZF_120hpf_TRUN_legacy: (Legacy) Oregon State University Tanguay Lab 120 Hour Post-fertilization zebrafish Assay for Truncated Body (AID 2283655)
How it was run: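 Truncated body is recorded as a binary endpoint at 120 hpf by brightfield imaging of wild-type 5D larvae. Exposure runs statically from 6 hpf at 28C with 0.64% DMSO; embryos dying earlier are not scored.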

[4] = Tanguay_ZF_120hpf_NC_legacy: (Legacy) Oregon State University Tanguay Lab 120 Hour Post-fertilization zebrafish Assay for Notochord and Tail Malformation (AID 2283656)
How it was run: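 Dechorionated Tropical 5D wild-type zebrafish embryos, one per well from 6 hpf, statically exposed to 120 hpf at 28C in 0.64% DMSO final. Notochord distortion scored present/absent by brightfield; dead embryos excluded.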

[5] = Tanguay_ZF_120hpf_CFIN_legacy: (Legacy) Oregon State University Tanguay Lab 120 Hour Post-fertilization zebrafish Assay for Caudal Fin Malformation (AID 2283649)
How it was run: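 Binary presence or absence of caudal fin malformation at 120 hpf, read by brightfield microscopy, with DMSO as baseline. Larvae came from 5D wild-type embryos exposed statically from 6 hpf at 28C after pronase dechorionation.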

[6] = Tanguay_ZF_120hpf_CIRC_legacy: (Legacy) Oregon State University Tanguay Lab 120 Hour Post-fertilization zebrafish Assay for Circulatory Malformation (AID 2283651)
How it was run: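 Read-out: presence or absence of circulatory malformation at 120 hpf, scored by brightfield microscopy, fitted in the gain-of-signal direction against DMSO baseline. Wild-type 5D larvae were exposed from 6 hpf after enzymatic chorion removal.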

[7] = Tanguay_ZF_120hpf_SWIM_legacy: (Legacy) Oregon State University Tanguay Lab 120 Hour Post-fertilization zebrafish Assay for Swim Bladder Malformation (AID 2283654);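 also: swim bladder malformation in each larva scored yes or no under brightfield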
How it was run: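 Dechorionated Tropical 5D wild-type embryos, placed singly from 6 hpf, were statically exposed at 28C to 120 hpf with 0.64% DMSO final; swim bladder malformation was scored present/absent by brightfield microscopy, gain of signal relative to DMSO controls.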

[8] = read-out: solute carrier (SLC22A6), SLC22A6 (gene 9356); assay: LTEA_HepaRG_SLC22A6: Life Technologies and Expression Analysis (LTEA) Assay for solute carrier (SLC22A6) using HepaRG (AID 2283653; active = hit-call score of the fitted dose curve at least 0.9, where 1 is the maximum; inactive = score below 0.9); details: mRNA level, 48 h; actives raise or lower the signal
How it was run: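 Read-out is SLC22A6 transcript level by qRT-PCR, normalised to three housekeeping genes and fitted for gain or loss relative to 0.5% DMSO vehicle. Human HepaRG cells received chemicals at up to 100 uM for 48 h.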

[9] = read-out: solute carrier (SLC10A1), SLC10A1 (gene 6554); assay: LTEA_HepaRG_SLC10A1: Life Technologies and Expression Analysis (LTEA) Assay for solute carrier (SLC10A1) using HepaRG (AID 2283657; active = hit-call score of the fitted dose curve at least 0.9, where 1 is the maximum; inactive = score below 0.9); details: mRNA level, 48 h; actives raise or lower the signal
How it was run: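 Differentiated HepaRG cells were plated 48 h, then exposed in serum-free induction medium for 48 h to 8 concentrations (top 100 uM, half-log steps, 0.5% DMSO). SLC10A1 mRNA was quantified by qRT-PCR normalized to ACTB, GAPDH, POLR2A; bidirectional fit versus DMSO.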

SMILES: Oc1ccccc1
- outcome [1]: inactive
- outcome [2]: inactive
- outcome [3]: inactive
- outcome [4]: inactive

SMILES: CN1C(=O)CC[C@H]1c1cccnc1
- outcome [1]: inactive
- outcome [5]: inactive
- outcome [2]: inactive
- outcome [6]: inactive
- outcome [7]: inactive
- outcome [3]: inactive
- outcome [4]: inactive

SMILES: Clc1ccccc1C(c1ccccc1)(c1ccccc1)n1ccnc1
- outcome [1]: inactive
- outcome [6]: inactive
- outcome [4]: inactive

SMILES: O=C(O)c1ccccc1-n1cc(C(=O)O)c(=O)c2cc(Nc3c(F)cc(F)cc3Cl)c(Cl)cc21
- outcome [1]: inactive
- outcome [6]: inactive
- outcome [7]: inactive
- outcome [4]: inactive

SMILES: OC12N=C(c3ccccc3)SC1Cc1cc(Cl)ccc12 (configuration not stated)
- AC50 [5]: 48.1 µM (active)
- AC50 [2]: 44.5 µM (active)
- outcome [6]: inactive
- outcome [7]: inactive
- AC50 [3]: 48.2 µM (active)

SMILES: CCCCCCCCCCCO
- outcome [1]: inactive
- outcome [2]: inactive
- outcome [6]: inactive
- outcome [3]: inactive

SMILES: O=CCCCC=O
- outcome [5]: inactive
- outcome [2]: inactive
- outcome [7]: inactive
- outcome [3]: inactive
- outcome [4]: inactive

SMILES: O=C1O[C@H]([C@@H](O)CO)C(O)=C1O
- outcome [1]: inactive
- outcome [5]: inactive
- outcome [2]: inactive
- outcome [6]: inactive
- outcome [3]: inactive
- outcome [4]: inactive

SMILES: CC[C@@H]1C[C@H](N(Cc2cc(C(F)(F)F)cc(C(F)(F)F)c2)C(C)=O)c2cc(C(F)(F)F)ccc2N1C(=O)OC(C)C
- outcome [5]: inactive
- outcome [2]: inactive
- outcome [6]: inactive

SMILES: O=C(O)Cc1cc(I)c(Oc2ccc(O)c(I)c2)c(I)c1
- outcome [1]: inactive
- AC50 [2]: 0.177 µM (active)
- outcome [6]: inactive
- outcome [7]: inactive
- outcome [3]: inactive
- outcome [4]: inactive

SMILES: CCCCCCCCCCCCO
- outcome [1]: inactive
- outcome [5]: inactive
- outcome [2]: inactive
- outcome [6]: inactive
- outcome [8]: inactive
- outcome [7]: inactive
- outcome [3]: inactive
- outcome [4]: inactive
- outcome [9]: inactive

SMILES: CCCCCCCCOC(=O)c1cc(O)c(O)c(O)c1
- outcome [5]: inactive
- outcome [2]: inactive
- outcome [6]: inactive
- outcome [7]: inactive
- outcome [3]: inactive
- outcome [4]: inactive
